Assay [1] in a line: NCI Yeast Anticancer Drug Screen. Data for the rad50 strain (AID 155).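 Also: 0% = growth of vehicle-only cultures of the same strain.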 The following applies: S. cerevisiae rad50 strain growth inhibition, stronger effect = higher value; at 50.0 µM unless noted. Summed up:
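Relative growth inhibition (compound vs vehicle) was measured in yeast with a defined repair-gene alteration.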

Assay [2] is described as follows: NCI Yeast Anticancer Drug Screen. Data for the mec2-1 strain (AID 157). The following applies: S. cerevisiae mec2-1 strain, stronger effect = higher value; at 50.0 µM unless noted. In a few lines:
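Using mec2-1 yeast: add compound, measure growth, express inhibition versus vehicle-treated cultures.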

The nature of assay [3]: NCI Yeast Anticancer Drug Screen. Data for the sgs1 mgt1 strain (AID 161).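 Also: 0% = growth of cultures given vehicle only.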 The following applies: S. cerevisiae sgs1 mgt1 strain, stronger effect = higher value; at 50.0 µM unless noted. In a few lines: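 Yeast cells carrying a defined DNA-repair defect were exposed to test compounds. Growth inhibition was measured relative to vehicle-treated controls.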
A short description of assay [4]: NCI Yeast Anticancer Drug Screen. Data for the cln2 rad14 strain (AID 165).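 Also: 0% = growth equal to vehicle treated cultures.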 The following applies: S. cerevisiae cln2 rad14 strain, stronger effect = higher value; at 50.0 µM unless noted. Summed up:
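Yeast strain cln2 rad14, bearing defects in cell cycle control and DNA repair, serves as the test system; values reflect growth inhibition compared with vehicle.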

Assay [5] in a line: NCI Yeast Anticancer Drug Screen. Data for the bub3 strain (AID 167). The following applies: S. cerevisiae bub3 mutant strain, stronger effect = higher value; at 50.0 µM unless noted. Summed up:
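Screening used yeast with an engineered genetic alteration affecting cell cycle control. Compound-exposed cultures were compared with vehicle cultures, and reduced growth was taken as inhibition.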

Assay [6] in a line: NCI Yeast Anticancer Drug Screen. Data for the mlh1 rad18 strain (AID 175). The following applies: S. cerevisiae mlh1 rad18 strain growth inhibition, stronger effect = higher value; at 50.0 µM unless noted. In a few lines:
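Steps: expose repair-defective yeast to compound; measure growth; express inhibition against vehicle-treated controls.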

SMILES strings stand for the structures. Compounds without any hit were thinned out: in the full panel of roughly 79,000, 15% have a hit. A number with no mark means an inactive call. The source made the active and inactive calls. Rule as the data show it: active = growth inhibition above about 70%; inactive = the rest.

For `COc1ccc(C(=O)NNC(=O)c2cccc3ccccc23)cc1`, the growth inhibition in assay [1] is 21.8%; in assay [2], -9.75%; in assay [3], 9.7%; in assay [4], 5.8%; in assay [5], 16.6%; in assay [6], -3.6%.
Take `CC1CC[N+](C)(CC(=O)c2ccc(-c3ccc(C(=O)C[N+]4(C)CCC(C)CC4)cc3)cc2)CC1` (stereo not given): the growth inhibition in assay [1] is -8.2%; in assay [2] it was 1.4%; in assay [3], -12.7%; in assay [4], 22.9%; in assay [5] it was -3.15%; in assay [6] it was -10.2%.
As for `COc1ccc(NC(Nc2ccc(OC)cc2)C(Cl)(Cl)Cl)cc1`, the growth inhibition in assay [1] was 15.1%; in assay [2], 9.5%; in assay [3] it was 13%; in assay [4] it was -11.2%; in assay [5] it was -4.55%; in assay [6] it was -8.6%.
As for `COc1ccc(C(=O)CCC(=O)O)c(O)c1`, the growth inhibition in assay [1] was -3.25%; in assay [2] it was 1.35%; in assay [3], -12.6%; in assay [4], -11.1%; in assay [5], -4.15%; in assay [6], -11.3%.
As to `Cc1c2ccccc2nc(CS(C)(=O)=O)[n+]1[O-]`, the growth inhibition was -16.9% in assay [1]; -1.8% in assay [2]; -4.75% in assay [3]; -51.6% in assay [4]; -16.7% in assay [5]; -5.5% in assay [6].
On to `CC1=CC(=O)[C@@H](O)[C@@]2(C)C1C[C@H]1OC(=O)[C@H](C/C=C(/C)C(C)C)[C@H]3C(C)C(O)C4(O)OC[C@@]31C42` (stereo not given in full), for which the growth inhibition in assay [1] was 76.8% (active); in assay [2] it was 77.9% (active); in assay [3], 72% (active); in assay [4], 81.7% (active); in assay [5] it was 80% (active); in assay [6], 76.5% (active).
As for `CC(=O)NC1CCC(CCC2CCCCC2)CC1` (stereo not given), the growth inhibition in assay [1] is 0.55%; in assay [2], 5.3%; in assay [3], 2.45%; in assay [4], 2.25%; in assay [5], -5.9%; in assay [6] it was -9.75%.
As to `COC(=O)C(CCCCCCCC(C(=O)OC)c1nc2n(c1O)C(=N)N=N2)c1nc2n(c1O)C(=N)N=N2` (stereo not given), the growth inhibition in assay [1] is -20.6%; in assay [2] it was -3.75%; in assay [3] it was -7.95%; in assay [4], 11.8%; in assay [5] it was 10.2%; in assay [6] it was 4.75%.
With `CCOC(=O)/C(C#N)=C/c1cccc([N+](=O)[O-])c1`, the growth inhibition was 4.9% in assay [1]; 4.8% in assay [2]; 7.05% in assay [3]; -11.6% in assay [4]; 34.1% in assay [5]; 31.2% in assay [6].
For `Cc1c(CC#N)cc(C)c2c3c([nH]c12)-c1ccccc1CC3`, the growth inhibition was 35.5% in assay [1]; 35.2% in assay [2]; 44% in assay [3]; 11.8% in assay [4]; 37.5% in assay [5]; 18.9% in assay [6].
Turning to `CC1=NN(C(=O)c2ccc(Cl)cc2)C(=O)/C1=C/c1cccc([N+](=O)[O-])c1`, the growth inhibition was -16.7% in assay [1]; -26.2% in assay [2]; -44.9% in assay [3]; -10.6% in assay [4]; -15.9% in assay [5]; -28.4% in assay [6].
Turning to `CCOC(=O)C(=CNC(=S)Nc1c(CC)cccc1CC)C(=O)OCC`, the growth inhibition was -26.2% in assay [1]; -38.4% in assay [2]; -2.9% in assay [3]; 4.65% in assay [4]; -5.15% in assay [5]; -59.9% in assay [6].
As to `CCC(=O)Nc1ccccc1Cl`, the growth inhibition was 3.6% in assay [1]; -1.1% in assay [2]; -15.4% in assay [3]; -42.6% in assay [4]; -1.95% in assay [5]; 4.95% in assay [6].
With `O=C1CN(CCc2ccccc2)CC(=O)N2C(c3ccccc3)CCCN12` (stereo not given), the growth inhibition in assay [1] is 62.7%; in assay [2] it was 38.5%; in assay [3], 65.2%; in assay [4], 42.2%; in assay [5] it was 52%; in assay [6], 43.4%.
As for `COc1ccc(N=C2C(=Nc3ccc(OC)cc3)N(c3ccccc3)C(=S)N2N=C=C2Sc3ccccc3N2C)cc1`, the growth inhibition in assay [1] is -13.2%; in assay [2], -24%; in assay [3], -18.4%; in assay [4], -8.3%; in assay [5], -4.05%; in assay [6], -32%.
As for `CCCCC(CC)C(O)P(=O)(O)O` (stereo not given), the growth inhibition in assay [1] is -9.2%; in assay [2], -15.1%; in assay [3], -9.75%; in assay [4], -14.3%; in assay [5], 2.8%; in assay [6], 0.45%.
On to `O=C(Nc1ccc(Cl)cc1[N+](=O)[O-])Oc1ccc(C2CCCCC2)cc1`, for which the growth inhibition is 98.2% (active) in assay [1]; 94.3% (active) in assay [2]; 98% (active) in assay [3]; 87% (active) in assay [4]; 98% (active) in assay [5]; 97.5% (active) in assay [6].
In the case of `COC(=O)c1c(C)ccc(C)c1Nc1cc(C)ccc1C`, the growth inhibition in assay [1] was -2.65%; in assay [2] it was -18%; in assay [3] it was -1.2%; in assay [4], 9.55%; in assay [5], 5.65%; in assay [6] it was -15.7%.
As to `NC(=O)CCCCCCCCC(N)=O`, the growth inhibition is 10.7% in assay [1]; 4.95% in assay [2]; 9.65% in assay [3]; -4.75% in assay [4]; -1.4% in assay [5]; 31.1% in assay [6].
As for `O=C(O)/C(=C/c1cccs1)c1ccc(F)cc1`, the growth inhibition in assay [1] was 19.1%; in assay [2], 12.2%; in assay [3], 15%; in assay [4], 28.9%; in assay [5], -3.2%; in assay [6], 3.75%.

Source of the values: PubChem BioAssay (NCI).
